About 79,000 compounds went through this panel and 15% of them were active in at least one assay; those are over-represented in the sample as a whole. Activity calls are given as the source filed them. Rule as the data show it: active = growth inhibition above about 70%; inactive = the rest.
Legend:
[1] = NCI Yeast Anticancer Drug Screen. Data for the rad52 strain (AID 147);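 also: 0% = growth of vehicle-treated control cultures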; conditions: S. cerevisiae rad52 mutant growth inhibition, active compounds read high
In short: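 Genetically altered yeast (DNA damage repair defect) treated with compound; inhibition calculated relative to vehicle.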

[2] = NCI Yeast Anticancer Drug Screen. Data for the wt1 strain (AID 149);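 also: 0% = growth of vehicle-treated wt1 cultures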; conditions: S. cerevisiae wt1 strain (SPY 50644) growth inhibition, active compounds read high
In short: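 Yeast wt1 strain exposed to compounds; growth inhibition measured relative to vehicle-treated controls.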

[3] = NCI Yeast Anticancer Drug Screen. Data for the rad50EPP+ strain (AID 151);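 also: 0% = growth of vehicle-treated control cultures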; conditions: S. cerevisiae rad50 mutant strain, active compounds read high
In short: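 Strain rad50EPP+; compound exposure; % growth inhibition vs vehicle.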

[4] = NCI Yeast Anticancer Drug Screen. Data for the mgt1 strain (AID 153); conditions: S. cerevisiae mgt1 mutant growth inhibition, active compounds read high
In short: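 Read-out: yeast growth inhibition vs vehicle control. Strain mgt1, drawn from a panel altered in DNA damage repair or cell cycle control.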

[5] = NCI Yeast Anticancer Drug Screen. Data for the rad50 strain (AID 155);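 also: 0% = growth of vehicle-only cultures of the same strain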; conditions: S. cerevisiae rad50 strain growth inhibition, active compounds read high
In short: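 Yeast carrying a defined DNA repair defect were exposed to test compounds, and growth was compared with vehicle-treated controls to give percent inhibition.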

[6] = NCI Yeast Anticancer Drug Screen. Data for the mec2-1 strain (AID 157); conditions: S. cerevisiae mec2-1 strain, active compounds read high
In short: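 Cells of the genetically defined mec2-1 yeast strain are incubated with test compound. Inhibition of growth is calculated against vehicle-treated controls.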

[7] = NCI Yeast Anticancer Drug Screen. Data for the rad14 strain (AID 159);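 also: 0% = growth of vehicle-treated control cultures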; conditions: S. cerevisiae rad14 strain growth inhibition, active compounds read high
In short: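 Yeast cells carrying a defined DNA-repair defect were exposed to compounds, and growth inhibition was calculated relative to vehicle-treated control cultures.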

[8] = NCI Yeast Anticancer Drug Screen. Data for the sgs1 mgt1 strain (AID 161);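 also: 0% = growth of cultures given vehicle only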; conditions: S. cerevisiae sgs1 mgt1 strain, active compounds read high
In short: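 Test agents were incubated with a DNA-repair-mutant yeast strain. Growth was then read and compared against vehicle-treated controls.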

[9] = NCI Yeast Anticancer Drug Screen. Data for the CLN2oe strain (AID 163);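 also: 0% = growth of vehicle-only control cultures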; conditions: S. cerevisiae CLN2oe strain, active compounds read high
In short: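 Strain altered in cell-cycle control, incubated with compound; growth compared to solvent-treated controls.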

[10] = NCI Yeast Anticancer Drug Screen. Data for the cln2 rad14 strain (AID 165);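 also: 0% = growth equal to vehicle treated cultures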; conditions: S. cerevisiae cln2 rad14 strain, active compounds read high
In short: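 The screen exposed genetically defined yeast (cln2 rad14) to test compounds and scored growth inhibition relative to vehicle-treated controls.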

[11] = NCI Yeast Anticancer Drug Screen. Data for the bub3 strain (AID 167); conditions: S. cerevisiae bub3 mutant strain, active compounds read high
In short: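 Compounds were applied to a genetically altered yeast strain carrying a cell-cycle control defect. Growth inhibition was scored against vehicle-treated controls.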

[12] = NCI Yeast Anticancer Drug Screen. Data for the wt2 strain (AID 169);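 also: 0% = growth of vehicle-treated yeast cultures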; conditions: S. cerevisiae wt2 strain growth inhibition, active compounds read high
In short: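 Steps: yeast strain treated with compound; growth recorded; inhibition calculated relative to cultures given vehicle alone.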

[13] = NCI Yeast Anticancer Drug Screen. Data for the mlh1 strain (AID 171);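 also: 0% = growth of vehicle-treated control cultures of the same strain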; conditions: S. cerevisiae mlh1 strain growth inhibition, active compounds read high
In short: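 Yeast screen: mutant strain plus compound, growth scored against vehicle control wells.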

[14] = NCI Yeast Anticancer Drug Screen. Data for the sgs1 strain (AID 173);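 also: 0% = growth of vehicle-only control cultures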; conditions: S. cerevisiae sgs1 mutant, active compounds read high
In short: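 Inhibition of yeast growth served as the measure. The mutant strain was treated with each compound, and growth was normalised to cultures receiving vehicle alone.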

[15] = NCI Yeast Anticancer Drug Screen. Data for the mlh1 rad18 strain (AID 175); conditions: S. cerevisiae mlh1 rad18 strain growth inhibition, active compounds read high
In short: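 Compound-treated yeast growth, normalised to vehicle controls. Strain bears defined DNA repair mutations.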

[16] = NCI Yeast Anticancer Drug Screen. Data for the rad18 strain (AID 177); conditions: S. cerevisiae rad18 mutant growth inhibition, active compounds read high
In short: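 Inhibition values reflect reduced yeast growth compared with vehicle-treated controls, using a strain engineered with a DNA damage repair defect.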

[17] = at 5.0 µM (retest, dose inferred, filed as 0.5)
[18] = at 50.0 µM (retest, dose inferred, filed as 5.0)

Measured: growth inhibition

O=[N+]([O-])c1cc(F)c(F)cc1Sc1cc(F)c(F)cc1[N+](=O)[O-]
inactive: [1]; at 1.2 µM 6% | [1]; at 3.7 µM 37% | [2]; at 1.2 µM -4% | [2]; at 3.7 µM 8% | [3]; at 1.2 µM 30% | [3]; at 3.7 µM 68% | [4]; at 1.2 µM -4% | [4]; at 3.7 µM 3% | [5]; at 1.2 µM 6% | [5]; at 3.7 µM 27% | [5]; [17] 66% | [6]; at 1.2 µM -2% | [6]; at 3.7 µM 14% | [6]; [17] -2% | [7]; at 1.2 µM 1% | [7]; at 3.7 µM 17% | [8]; [17] 64% | [9]; at 1.2 µM -2% | [9]; at 3.7 µM 1% | [10]; [17] 27% | [11]; at 1.2 µM -3% | [11]; at 3.7 µM 5% | [11]; [17] 49% | [12]; at 1.2 µM 0% | [12]; at 3.7 µM 12% | [13]; at 1.2 µM 0% | [13]; at 3.7 µM 7% | [14]; at 1.2 µM 6% | [14]; at 3.7 µM 32% | [16]; at 1.2 µM 38% | [16]; at 3.7 µM 69%
active: [1]; at 11.0 µM 92% | [1]; at 33.0 µM 98% | [1]; at 100.0 µM 97% | [2]; at 11.0 µM 85% | [2]; at 33.0 µM 98% | [2]; at 100.0 µM 98% | [3]; at 11.0 µM 96% | [3]; at 33.0 µM 98% | [3]; at 100.0 µM 98% | [4]; at 11.0 µM 80% | [4]; at 33.0 µM 99% | [4]; at 100.0 µM 96% | [5]; at 11.0 µM 91% | [5]; at 33.0 µM 98% | [5]; [18] 98% | [5]; at 50.0 µM 98.4% | [5]; at 100.0 µM 97% | [6]; at 11.0 µM 83% | [6]; at 33.0 µM 99% | [6]; [18] 98% | [6]; at 50.0 µM 98.5% | [6]; at 100.0 µM 98% | [7]; at 11.0 µM 83% | [7]; at 33.0 µM 98% | [7]; at 100.0 µM 97% | [8]; [18] 98% | [8]; at 50.0 µM 98.3% | [9]; at 11.0 µM 75% | [9]; at 33.0 µM 99% | [9]; at 100.0 µM 95% | [10]; [18] 97% | [10]; at 50.0 µM 96.8% | [11]; at 11.0 µM 76% | [11]; at 33.0 µM 98% | [11]; [18] 97% | [11]; at 50.0 µM 98.5% | [11]; at 100.0 µM 98% | [12]; at 11.0 µM 91% | [12]; at 33.0 µM 99% | [12]; at 100.0 µM 96% | [13]; at 11.0 µM 90% | [13]; at 33.0 µM 99% | [13]; at 100.0 µM 97% | [14]; at 11.0 µM 92% | [14]; at 33.0 µM 99% | [14]; at 100.0 µM 97% | [15]; [17] 82% | [15]; [18] 97% | [15]; at 50.0 µM 98.6% | [16]; at 11.0 µM 94% | [16]; at 33.0 µM 98% | [16]; at 100.0 µM 97%

COC(=O)Nc1cn2ccc(C(Cl)=C(Cl)Cl)cc2n1
inactive: [1]; at 1.2 µM -12% | [1]; at 3.7 µM -17% | [1]; at 11.0 µM -21% | [1]; at 33.0 µM -33% | [1]; at 100.0 µM -16% | [2]; at 1.2 µM -16% | [2]; at 3.7 µM -21% | [2]; at 11.0 µM -33% | [2]; at 33.0 µM -29% | [2]; at 100.0 µM -33% | [3]; at 1.2 µM -27% | [3]; at 3.7 µM -19% | [3]; at 11.0 µM -32% | [3]; at 33.0 µM -27% | [3]; at 100.0 µM -28% | [4]; at 1.2 µM -21% | [4]; at 3.7 µM -17% | [4]; at 11.0 µM -29% | [4]; at 33.0 µM -24% | [4]; at 100.0 µM -22% | [5]; at 1.2 µM -22% | [5]; at 3.7 µM -32% | [5]; [17] 21% | [5]; at 11.0 µM -35% | [5]; at 33.0 µM -36% | [5]; [18] 29% | [5]; at 50.0 µM -4.2% | [5]; at 100.0 µM -32% | [6]; at 1.2 µM 4% | [6]; at 3.7 µM -5% | [6]; [17] 17% | [6]; at 11.0 µM 5% | [6]; at 33.0 µM 3% | [6]; [18] 15% | [6]; at 50.0 µM -9.5% | [6]; at 100.0 µM -4% | [7]; at 1.2 µM 18% | [7]; at 3.7 µM -11% | [7]; at 11.0 µM 1% | [7]; at 33.0 µM -13% | [7]; at 100.0 µM -17% | [8]; [17] 28% | [8]; [18] 40% | [8]; at 50.0 µM -27.6% | [9]; at 1.2 µM 42% | [9]; at 3.7 µM 27% | [9]; at 11.0 µM 35% | [9]; at 33.0 µM 21% | [9]; at 100.0 µM 18% | [10]; [17] 7% | [10]; [18] 21% | [10]; at 50.0 µM -5.65% | [11]; at 1.2 µM -8% | [11]; at 3.7 µM -14% | [11]; [17] 24% | [11]; at 11.0 µM -28% | [11]; at 33.0 µM -21% | [11]; [18] 29% | [11]; at 50.0 µM -24.1% | [11]; at 100.0 µM -20% | [12]; at 1.2 µM -40% | [12]; at 3.7 µM -33% | [12]; at 11.0 µM -50% | [12]; at 33.0 µM -49% | [12]; at 100.0 µM -53% | [13]; at 1.2 µM 29% | [13]; at 3.7 µM 23% | [13]; at 11.0 µM 14% | [13]; at 33.0 µM 10% | [13]; at 100.0 µM 12% | [14]; at 1.2 µM 6% | [14]; at 3.7 µM 2% | [14]; at 11.0 µM -18% | [14]; at 33.0 µM -16% | [14]; at 100.0 µM -11% | [15]; [17] 65% | [15]; at 50.0 µM -12.5%
active: [15]; [18] 78%
